# In ChEMBL document CHEMBL1961873, “Compounds: GSK PKIS; Assays: Nanosyn kinase panel” (2012):
# Values joined by “and” are separate entries in the source; they are usually repeats but may differ in a detail not shown here. Equal values may be shown once.
# Experiments:
# [1] = biological target: Serine/threonine-protein kinase pim-2 (Homo sapiens) (UniProt Q9P1W9); details: at 1 µM;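 further: each value is a mean of the inhibition measurements against the kinase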
# [2] = biological target: Serine/threonine-protein kinase pim-3 (Homo sapiens) (UniProt Q86V86); details: at 0.1 µM
# [3] = biological target: Serine/threonine-protein kinase pim-3 (Homo sapiens) (UniProt Q86V86); details: at 1 µM
# [4] = biological target: T1, MAP kinase-activated protein kinase 5 (Homo sapiens) (UniProt Q8IW41); details: at 0.1 µM
# T1 sequence (whole entry): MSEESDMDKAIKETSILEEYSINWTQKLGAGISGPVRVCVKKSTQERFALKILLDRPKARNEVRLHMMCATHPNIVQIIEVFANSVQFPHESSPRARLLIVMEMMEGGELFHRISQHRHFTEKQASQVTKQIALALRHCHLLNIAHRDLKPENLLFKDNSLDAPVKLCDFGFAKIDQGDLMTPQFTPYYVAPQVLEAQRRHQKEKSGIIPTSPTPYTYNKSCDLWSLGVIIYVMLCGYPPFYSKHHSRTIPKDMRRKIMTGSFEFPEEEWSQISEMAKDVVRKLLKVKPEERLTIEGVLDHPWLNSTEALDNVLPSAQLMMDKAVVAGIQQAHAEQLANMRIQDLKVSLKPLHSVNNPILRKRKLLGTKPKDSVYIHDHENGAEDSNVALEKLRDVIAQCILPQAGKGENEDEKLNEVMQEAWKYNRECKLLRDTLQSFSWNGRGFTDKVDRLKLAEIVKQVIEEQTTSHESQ
# [5] = biological target: T1, MAP kinase-activated protein kinase 5 (Homo sapiens); details: at 1 µM
# [6] = biological target: Serine/threonine-protein kinase SIK1 (Homo sapiens) (UniProt P57059); details: at 0.1 µM
# Chain of Serine/threonine-protein kinase SIK1 (Homo sapiens) (P57059 whole entry): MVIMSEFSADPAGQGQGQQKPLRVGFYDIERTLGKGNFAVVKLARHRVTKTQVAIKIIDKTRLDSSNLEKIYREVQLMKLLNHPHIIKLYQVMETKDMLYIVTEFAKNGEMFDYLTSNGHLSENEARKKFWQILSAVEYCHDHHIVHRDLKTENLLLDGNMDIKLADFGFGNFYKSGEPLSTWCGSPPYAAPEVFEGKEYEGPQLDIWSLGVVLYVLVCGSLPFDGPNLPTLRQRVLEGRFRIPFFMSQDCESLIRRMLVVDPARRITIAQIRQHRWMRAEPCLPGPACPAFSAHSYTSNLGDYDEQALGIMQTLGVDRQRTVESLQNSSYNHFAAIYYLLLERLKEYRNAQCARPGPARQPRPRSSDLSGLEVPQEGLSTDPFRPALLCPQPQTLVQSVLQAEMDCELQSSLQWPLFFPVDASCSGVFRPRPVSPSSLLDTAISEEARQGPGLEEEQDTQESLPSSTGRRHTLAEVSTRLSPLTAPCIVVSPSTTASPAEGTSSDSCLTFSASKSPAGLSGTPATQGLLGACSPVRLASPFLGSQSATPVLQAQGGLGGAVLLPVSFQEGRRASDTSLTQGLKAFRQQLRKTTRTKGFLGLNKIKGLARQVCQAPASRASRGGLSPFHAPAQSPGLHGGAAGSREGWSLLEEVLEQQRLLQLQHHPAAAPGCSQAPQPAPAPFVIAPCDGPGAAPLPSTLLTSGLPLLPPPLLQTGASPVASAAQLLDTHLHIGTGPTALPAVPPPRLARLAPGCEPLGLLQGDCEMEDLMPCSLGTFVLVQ
# [7] = biological target: Serine/threonine-protein kinase SIK1 (Homo sapiens) (UniProt P57059); details: at 1 µM
# [8] = biological target: Serine/threonine-protein kinase SIK2 (Homo sapiens) (UniProt Q9H0K1); details: at 0.1 µM
# Chain of Serine/threonine-protein kinase SIK2 (Homo sapiens) (Q9H0K1 whole entry, looked up): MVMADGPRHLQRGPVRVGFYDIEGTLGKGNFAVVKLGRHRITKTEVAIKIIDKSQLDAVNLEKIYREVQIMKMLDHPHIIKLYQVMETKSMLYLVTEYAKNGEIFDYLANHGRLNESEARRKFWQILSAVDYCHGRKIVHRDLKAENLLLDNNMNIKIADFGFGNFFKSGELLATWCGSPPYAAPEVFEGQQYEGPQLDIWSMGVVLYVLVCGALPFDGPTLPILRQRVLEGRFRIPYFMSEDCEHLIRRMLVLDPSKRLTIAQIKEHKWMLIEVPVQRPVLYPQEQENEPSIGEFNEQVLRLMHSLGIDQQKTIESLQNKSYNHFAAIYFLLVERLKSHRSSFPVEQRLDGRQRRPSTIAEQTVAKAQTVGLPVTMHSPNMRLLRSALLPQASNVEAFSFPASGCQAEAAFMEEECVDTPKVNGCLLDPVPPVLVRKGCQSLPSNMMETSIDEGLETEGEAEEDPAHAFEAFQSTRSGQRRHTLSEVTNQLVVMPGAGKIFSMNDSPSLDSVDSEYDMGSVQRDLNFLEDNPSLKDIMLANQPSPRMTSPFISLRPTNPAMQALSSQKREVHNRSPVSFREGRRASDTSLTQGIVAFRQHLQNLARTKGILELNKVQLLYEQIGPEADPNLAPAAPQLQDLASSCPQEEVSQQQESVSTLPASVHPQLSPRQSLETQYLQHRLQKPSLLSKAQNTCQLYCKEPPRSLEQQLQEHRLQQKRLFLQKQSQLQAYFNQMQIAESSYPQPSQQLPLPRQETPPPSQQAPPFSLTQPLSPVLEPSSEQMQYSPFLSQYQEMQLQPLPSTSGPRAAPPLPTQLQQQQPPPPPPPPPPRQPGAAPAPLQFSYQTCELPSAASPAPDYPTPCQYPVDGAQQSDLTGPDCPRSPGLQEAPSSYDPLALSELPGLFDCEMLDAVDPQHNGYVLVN
# [9] = biological target: Serine/threonine-protein kinase SIK2 (Homo sapiens) (UniProt Q9H0K1); details: at 1 µM
# [10] = biological target: T2, Serine/threonine-protein kinase TBK1 (Homo sapiens) (UniProt Q9UHD2); details: at 0.1 µM
# T2 sequence (whole entry): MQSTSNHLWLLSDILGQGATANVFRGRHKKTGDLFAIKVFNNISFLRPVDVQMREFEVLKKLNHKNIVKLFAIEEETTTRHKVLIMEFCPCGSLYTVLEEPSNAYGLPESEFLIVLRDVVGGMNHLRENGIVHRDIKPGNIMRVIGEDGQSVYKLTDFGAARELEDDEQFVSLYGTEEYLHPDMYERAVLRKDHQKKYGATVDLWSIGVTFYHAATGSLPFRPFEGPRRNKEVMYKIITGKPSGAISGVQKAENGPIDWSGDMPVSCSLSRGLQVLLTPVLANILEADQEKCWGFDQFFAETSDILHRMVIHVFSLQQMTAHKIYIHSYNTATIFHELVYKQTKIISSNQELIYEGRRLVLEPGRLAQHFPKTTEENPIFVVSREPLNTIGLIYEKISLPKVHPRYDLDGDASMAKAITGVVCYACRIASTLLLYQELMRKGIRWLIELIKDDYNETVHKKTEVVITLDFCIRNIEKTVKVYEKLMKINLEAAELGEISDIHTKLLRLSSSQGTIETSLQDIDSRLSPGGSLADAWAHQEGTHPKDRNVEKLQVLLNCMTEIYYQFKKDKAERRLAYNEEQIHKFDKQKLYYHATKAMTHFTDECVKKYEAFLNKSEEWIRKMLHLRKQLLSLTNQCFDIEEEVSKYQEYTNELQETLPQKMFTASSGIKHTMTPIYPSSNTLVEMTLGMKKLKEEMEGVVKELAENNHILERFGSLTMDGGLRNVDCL
# [11] = biological target: T2, Serine/threonine-protein kinase TBK1 (Homo sapiens); details: at 1 µM
# [12] = biological target: T3, Testis-specific serine/threonine-protein kinase 1 (Homo sapiens) (UniProt Q9BXA7); details: at 0.1 µM
# T3 sequence (whole entry): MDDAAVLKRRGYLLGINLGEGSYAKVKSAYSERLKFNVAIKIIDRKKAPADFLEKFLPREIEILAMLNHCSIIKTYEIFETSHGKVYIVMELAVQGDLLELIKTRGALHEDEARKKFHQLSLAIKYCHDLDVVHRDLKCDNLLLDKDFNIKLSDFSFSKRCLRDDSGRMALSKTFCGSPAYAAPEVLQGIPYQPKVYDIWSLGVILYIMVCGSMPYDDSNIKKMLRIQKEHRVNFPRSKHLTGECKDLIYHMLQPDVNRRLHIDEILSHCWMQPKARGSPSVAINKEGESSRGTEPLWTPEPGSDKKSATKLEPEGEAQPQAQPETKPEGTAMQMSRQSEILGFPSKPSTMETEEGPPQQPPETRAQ
# [13] = biological target: T3, Testis-specific serine/threonine-protein kinase 1 (Homo sapiens); details: at 1 µM
# [14] = biological target: T4, Testis-specific serine/threonine-protein kinase 2 (Homo sapiens) (UniProt Q96PF2); details: at 0.1 µM
# T4 sequence (whole entry): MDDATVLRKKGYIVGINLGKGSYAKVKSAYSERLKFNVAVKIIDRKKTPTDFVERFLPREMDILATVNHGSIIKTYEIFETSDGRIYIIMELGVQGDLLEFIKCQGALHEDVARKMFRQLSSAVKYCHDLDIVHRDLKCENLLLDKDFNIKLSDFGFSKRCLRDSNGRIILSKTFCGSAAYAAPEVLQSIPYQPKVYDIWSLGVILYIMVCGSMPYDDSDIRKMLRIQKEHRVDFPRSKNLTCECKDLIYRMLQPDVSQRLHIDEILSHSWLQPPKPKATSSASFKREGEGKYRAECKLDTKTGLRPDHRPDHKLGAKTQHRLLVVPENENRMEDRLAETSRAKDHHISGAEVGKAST
# [15] = biological target: T4, Testis-specific serine/threonine-protein kinase 2 (Homo sapiens); details: at 1 µM
# [16] = biological target: Casein kinase I isoform alpha (Homo sapiens) (UniProt P48729); details: at 0.1 µM
# Chain of Casein kinase I isoform alpha (Homo sapiens) (P48729 2-337 limits assumed): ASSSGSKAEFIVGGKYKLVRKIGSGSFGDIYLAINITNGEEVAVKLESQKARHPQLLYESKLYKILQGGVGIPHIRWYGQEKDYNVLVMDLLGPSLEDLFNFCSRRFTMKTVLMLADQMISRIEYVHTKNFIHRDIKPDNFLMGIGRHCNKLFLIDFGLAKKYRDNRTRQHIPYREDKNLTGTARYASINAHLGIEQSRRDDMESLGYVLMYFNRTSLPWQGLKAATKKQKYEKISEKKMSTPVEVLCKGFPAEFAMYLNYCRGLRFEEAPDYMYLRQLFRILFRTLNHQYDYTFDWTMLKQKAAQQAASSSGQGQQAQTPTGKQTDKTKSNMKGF
# [17] = biological target: Casein kinase I isoform alpha (Homo sapiens) (UniProt P48729); details: at 1 µM
# [18] = biological target: Casein kinase I isoform gamma-1 (Homo sapiens) (UniProt Q9HCP0); details: at 0.1 µM
# Chain of Casein kinase I isoform gamma-1 (Homo sapiens) (Q9HCP0 whole entry, looked up, canonical isoform): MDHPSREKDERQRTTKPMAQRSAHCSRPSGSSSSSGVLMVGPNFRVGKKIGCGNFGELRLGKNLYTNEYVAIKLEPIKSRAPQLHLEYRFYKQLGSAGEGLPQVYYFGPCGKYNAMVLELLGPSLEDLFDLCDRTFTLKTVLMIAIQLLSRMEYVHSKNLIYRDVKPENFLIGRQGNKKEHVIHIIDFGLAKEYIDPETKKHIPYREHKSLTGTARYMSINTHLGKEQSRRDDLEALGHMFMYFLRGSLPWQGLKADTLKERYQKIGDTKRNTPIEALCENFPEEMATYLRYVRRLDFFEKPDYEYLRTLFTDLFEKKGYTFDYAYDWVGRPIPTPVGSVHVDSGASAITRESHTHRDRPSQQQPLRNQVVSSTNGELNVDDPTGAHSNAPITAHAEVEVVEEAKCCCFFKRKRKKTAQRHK
# [19] = biological target: Casein kinase I isoform gamma-1 (Homo sapiens) (UniProt Q9HCP0); details: at 1 µM
# [20] = biological target: Casein kinase I isoform gamma-2 (Homo sapiens) (UniProt P78368); details: at 0.1 µM;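 further: values are mean inhibition figures reported as part of the GSK PKIS dataset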
# Chain of Casein kinase I isoform gamma-2 (Homo sapiens) (P78368 whole entry, looked up, canonical isoform): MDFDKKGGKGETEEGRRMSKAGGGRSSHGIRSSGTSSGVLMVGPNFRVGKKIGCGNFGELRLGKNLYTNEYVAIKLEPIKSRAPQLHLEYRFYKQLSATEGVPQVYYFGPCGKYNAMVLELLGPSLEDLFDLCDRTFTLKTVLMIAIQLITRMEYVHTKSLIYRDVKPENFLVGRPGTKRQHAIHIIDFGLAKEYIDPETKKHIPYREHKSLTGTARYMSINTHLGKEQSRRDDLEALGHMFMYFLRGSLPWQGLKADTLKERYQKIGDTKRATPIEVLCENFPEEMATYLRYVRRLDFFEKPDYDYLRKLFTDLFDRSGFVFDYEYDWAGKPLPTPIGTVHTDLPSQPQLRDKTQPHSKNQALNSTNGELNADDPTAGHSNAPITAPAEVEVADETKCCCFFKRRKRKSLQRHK
# Chain of Serine/threonine-protein kinase pim-2 (Homo sapiens) (Q9P1W9 whole entry, looked up): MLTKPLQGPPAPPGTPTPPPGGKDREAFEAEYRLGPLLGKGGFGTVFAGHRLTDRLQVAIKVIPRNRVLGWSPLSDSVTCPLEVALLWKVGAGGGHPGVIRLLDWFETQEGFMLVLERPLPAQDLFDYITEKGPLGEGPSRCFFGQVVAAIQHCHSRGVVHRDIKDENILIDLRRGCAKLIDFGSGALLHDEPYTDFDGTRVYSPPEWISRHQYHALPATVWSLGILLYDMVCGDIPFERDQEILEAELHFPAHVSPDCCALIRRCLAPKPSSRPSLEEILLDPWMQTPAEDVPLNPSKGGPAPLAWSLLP
SMILES,inhibition [1],inhibition [2],inhibition [3],inhibition [4],inhibition [5],inhibition [6],inhibition [7],inhibition [8],inhibition [9],inhibition [10],inhibition [11],inhibition [12],inhibition [13],inhibition [14],inhibition [15],inhibition [16],inhibition [17],inhibition [18],inhibition [19],inhibition [20]
CC1=C(C(=O)Nc2ccc3[nH]ncc3c2)C(c2ccc(F)cc2)N=C(c2ccc(C(F)(F)F)nc2)N1 (stereo not given),0.66%,0.08%,-1.05%,0.55%,0.22%,4.91%,4.39%,2.09%,4.41%,-0.16%,2.03%,1.72%,-0.03%,0.88%,-1.54%,0.89%,2.81%,3.19%,2.72%,0.59%
COc1ccc(Nc2ncc(-c3ccccc3)o2)cc1OC,1.95%,0.89%,1.57%,-0.17%,-1.05%,2.55%,28.9%,1.69%,39%,-0.12%,10.7%,0.54%,1.75%,0.12%,0.02%,3.39%,6.61%,0.83%,3.24%,0.28%
O=C(O[C@H]1CN[C@H](C#Cc2cc3ncnc(Nc4ccc5c(ccn5Cc5cc(F)ccc5F)c4)c3s2)C1)N1CCOCC1,0.17%,-1.4%,-2.6%,1.04%,0.93%,5.35%,7.23%,2.92%,7.13%,2.75%,2.11%,3.63%,4.15%,2.52%,1.57%,2.93%,5.4%,4.17%,5.41%,3.09%
CC1=C(C(=O)Nc2ccc3[nH]nc(C)c3c2)C(c2ccc(C(F)(F)F)cc2)CC(=O)N1 (stereo not given),0.55%,0.17%,-2.32%,0.34%,-0.66%,0.72%,1.39%,4.07%,0.64%,-1.52%,3.52%,1.88%,0.25%,1.4%,-4.29%,2.09%,3.07%,1.96%,3.62%,1.19%
Cc1c2ccc(N(C)c3ccnc(Nc4cccc(S(N)(=O)=O)c4)n3)cc2nn1C,-3.16%,-1.16%,-2.47%,1.9%,1.08%,4.24%,27.6%,3.64%,9.51%,4.99%,8.43%,3.59%,3.32%,1.26%,1.14%,3.21%,4.51%,1.31%,1.52%,-0.37%
c1ccc(-c2n[nH]cc2-c2ccnc(-c3ccc(OCCn4ccnc4)cc3)c2)nc1,0.26%,0.51%,0.09%,0.48%,1.25%,1.64%,6.26%,0.8%,10%,0.6%,0.29%,1.73%,2.8%,2.08%,1.93%,3.33%,18.1%,0.69%,3.14%,0.83%
CN1CCN(Cc2ccc(-c3cc4ncnc(Nc5ccc(OCc6cccc(F)c6)c(Cl)c5)c4s3)o2)CC1,0.42% and 1.37%,-0.99% and -1.6%,0.95% and 2.39%,0.79% and 1.52%,0.84% and 3.86%,4.03% and 8.14%,12.8% and 15.9%,2.15% and 4.89%,1.94% and 9.4%,1.51% and 5%,2.76% and 4.14%,2.79% and 6.19%,3.62% and 7.65%,0.34% and 4.58%,0.35% and 5.87%,3.03% and 3.11%,4.88% and 3.62%,2.79% and 5.01%,4.51% and 5.57%,2.31% and 3.69%
NC(=O)c1ccc2c(-c3ccnc(NCCCO)n3)c(-c3ccc(F)cc3)nn2c1,1.11%,-0.5%,-0.27%,1.47%,1.16%,3.64%,16%,9.22%,40.4%,4.13%,4.69%,3.95%,3.68%,2.67%,2.23%,25.3%,67.6%,7.1%,19.8%,5.87%
CS(=O)(=O)Nc1ccc(-c2ccc3c(NC(=O)C4CC4)n[nH]c3c2)cc1,4%,0.02%,2.14%,0.66%,-1.55%,3.97%,5.51%,5.95%,1.37%,0.86%,7.65%,2.9%,2.78%,0.58%,-0.76%,-2.5%,3.8%,2.55%,4.34%,1.91%
O=C1Nc2ccccc2/C1=C1\CCc2cc(O)ccc21,1.46%,-1.28%,3.83%,1.7%,2.07%,2.74%,18.1%,5.12%,21%,1.68%,13%,3.88%,6.96%,1.83%,2.14%,4.95%,9.64%,5%,6.41%,3.27%
O=C(Nc1n[nH]c2nnc(-c3cccnc3)cc12)C1CC1,28.7%,26.8%,69.7%,0.13%,-0.19%,1.74%,5.12%,1.86%,-1.67%,0.25%,1.3%,0.18%,1.92%,-0.11%,0.95%,-0.76%,-2.19%,-0.63%,0.33%,-0.76%
CCN1CCC(C(=O)Nc2n[nH]c3nnc(-c4cccc(F)c4F)cc23)CC1,0.25%,-0.6%,2.08%,0.03%,-0.34%,-3.64%,0.15%,-2.38%,-0.5%,0.48%,0.85%,-0.97%,-0.75%,0.04%,0.43%,-1.81%,-0.5%,1.73%,-0.13%,-0.42%
Cc1nnc(-c2cccc(-c3ccc(C(=O)NCC4CC4)cc3)c2)o1,1.27%,1.21%,5.19%,2.14%,4.28%,7.04%,10.7%,12.9%,5.76%,2.51%,6.92%,4.11%,5.87%,2.89%,3.75%,1.99%,5.86%,4.47%,4.29%,2.71%
